# The list is not random: actives were taken first. Their share in the collection is about 19%.
# VP16 counter: Gal4-VP16 reporter inhibition counter-screen. Drosophila S2 Gal4-VP16 UAS-luciferase, luminescence, 20 h. Potency, µM (top dose mostly 53.6 µM), inactives show top-dose activity, negative = inhibition, actives largely listed as inhibitors. 3.5% of 310,000 active;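 also: Gal4-VP16 expression switched on by copper sulfate through the metallothionein promoter; nearly all actives have a fitted effect of over 50% in size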
# TDP1 cell noCPT: qHTS for Inhibitors of human tyrosyl-DNA phosphodiesterase 1 (TDP1): qHTS in cells in absence of CPT. DT40 Tdp1-/- hTDP1 cells, no CPT, ATP luminescence, 48 h. Potency, µM (titrated, usually from 46.2 µM), without a hit: at the top dose activity change, negative = growth inhibition, most hits filed as inhibitors. 15% of 420,000 active; also: nearly all actives have a fitted effect of over 55% in size
#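 Growth kinetics read by CellTiter-Glo luminescence after ≥48 hr at 37 °C. Cells: DT40 Tdp1-/- stably carrying human TDP1, 400 per well, compound exposure in the absence of CPT (DMSO vehicle).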
# RORg inh: inhibitors of mouse ROR gamma transcriptional activity. 5.4% of 310,000 active. AID 2551. Drosophila S2 Gal4-RORgamma UAS-luciferase reporter, 20 h. P51450. Potency, µM (highest dose often 53.6 µM), for the others: top-dose activity change, negative = inhibition, actives largely listed as inhibitors; also: nearly all actives have a fitted effect of over 60% in size
#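 ROR gamma transcriptional activity was tracked as Gal4-UAS luciferase output in stably transfected Drosophila Schneider cells, with compound added 1 hr before 700 uM copper sulfate induction and a 20 hr ambient-temperature incubation.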
# TDP1 cell CPT: growth inhibition of DT40 Tdp1-/-;hTDP1 cells with camptothecin (screen for TDP1 inhibitors); chicken DT40 Tdp1-/-;hTDP1 cells + 20 nM CPT, ATP luminescence, 48 h; Potency, µM (series often up to 46.2 µM), for inactives: at the highest dose activity change, negative = growth inhibition, usual class: inhibitors; 12% of 420,000 active; also: nearly all actives have a fitted effect of over 55% in size
#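 Chicken DT40 Tdp1-/- cells stably complemented with human TDP1 were seeded at 400 cells/well in medium containing 20 nM camptothecin, exposed to pin-transferred compounds, and grown at 37 °C for at least 48 hr. Viability was read as ATP luminescence.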
# TDP1 block: blocks human tyrosyl-DNA phosphodiesterase 1 | AID 485290 | recombinant TDP1, AlphaScreen DNA substrate cleavage | 0.28% of 350,000 active | Potency, µM (series often up to 130 µM), inactives show at the top dose activity change, negative = inhibition, most hits filed as inhibitors; also: nearly all actives have a fitted effect of over 40% in size
# Target sequence (Q9NUW8 whole entry, looked up): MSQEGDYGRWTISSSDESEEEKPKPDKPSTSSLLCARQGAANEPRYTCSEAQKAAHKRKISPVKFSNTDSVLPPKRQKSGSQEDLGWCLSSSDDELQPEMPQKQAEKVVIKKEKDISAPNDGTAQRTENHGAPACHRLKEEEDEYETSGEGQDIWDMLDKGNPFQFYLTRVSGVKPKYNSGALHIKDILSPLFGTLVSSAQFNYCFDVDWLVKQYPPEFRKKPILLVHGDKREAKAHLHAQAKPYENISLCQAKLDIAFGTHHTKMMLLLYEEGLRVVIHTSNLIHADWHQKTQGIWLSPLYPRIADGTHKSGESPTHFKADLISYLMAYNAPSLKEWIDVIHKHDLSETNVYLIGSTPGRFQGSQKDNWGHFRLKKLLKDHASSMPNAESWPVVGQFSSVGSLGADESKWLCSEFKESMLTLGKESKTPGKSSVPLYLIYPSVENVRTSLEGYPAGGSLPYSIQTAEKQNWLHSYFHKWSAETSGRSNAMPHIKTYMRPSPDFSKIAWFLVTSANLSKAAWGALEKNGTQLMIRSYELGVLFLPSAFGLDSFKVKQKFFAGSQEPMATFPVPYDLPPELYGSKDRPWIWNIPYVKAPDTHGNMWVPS
#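 Tdp1 1 nM final; 15 min RT w/ cpd; substrate 15 nM, 5 min; beads 10 ug/ml, 10 min; AlphaScreen read. Neg ctrl: no enzyme.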
# * hit, by the source's call; u = inconclusive; x = not tested or not shown; ! = not active in a repeat; [ ] = another dose, or the depositor's remark. Calls follow the shape of the dose curve; as a rule, active = well fitted curve in the direction sought with a large enough effect; inconclusive = small, poorly fitted or top-dose-only effect, or another doubt; inactive = no such curve, though single readings can be large; an effect the other way counts as inactive or inconclusive. % is scaled to controls: 0 for no effect and ±100 for the full control effect; potency is read from the fitted curve at half-maximal effect.
SMILES,VP16 counter,TDP1 cell noCPT,RORg inh,TDP1 cell CPT,TDP1 block
NCCOc1ccc(C23CC4CC(CC(C4)C2)C3)cc1,u,3.66µM*,u,3.66µM*,2.9%
CC1(C)Cc2c(cnn2-c2cccc(F)c2)C(NC(=O)c2csnn2)C1 (stereo not given),-7.6%,-17.5%,1.1%,-26.2%,2.9%
COc1ccc(/C=N/OC/C(O)=C(\C#N)c2nc3ccccc3[nH]2)cc1,u,-9.9%,11.2µM*,-5.4%,5.1%
C/C(=N\NC(=S)NC(C)C)c1ccc2c(c1)OCCO2,4.47µM*,6.51µM*,2µM*,1.3µM*,7.1%
COc1ccc2c(c1)cc1n2CCN2CCCN=C12,-17.2%,-6.2%,-29.1%,16.5%,-1.0%
Nc1nonc1-c1nc2ccccc2n1CC(=O)Nc1cccc(Cl)c1Cl,x,5.8µM*,x,5.17µM*,-3.1%[12.3 µM]
Cc1cc(C)nc(N2CCCC(C(=O)Nc3ccc(F)cc3)C2)n1 (stereo not given),-6.0%,-23.4%,14.1%,u,4.2%
O=C(Nc1ccccc1C(=O)O)c1ccc(NC(=O)c2ccc(Br)o2)cc1,3.0%,u,11.0%,u,1.8%
O=C(NC(=S)N1CCc2ccccc21)c1ccccc1Cl,1µM*,u,0.447µM*,u,3.2%
C[C@@]12CCC=C[C@H]1[C@H](c1ccc(C(F)(F)F)cc1)N(Cc1ccccc1)C2=O,-0.2%,16.4µM*,0.4%,u,-1.2%
COc1ccc(C[C@H]2CN3C(=NC[C@@H]3C(C)C)N2CCNC(=O)c2ccc(C)c(Br)c2)cc1,-12.2%,8.2µM*,-21.0%,9.2µM*,1.3%
O=C(NCc1ccccn1)c1ccc(S(=O)(=O)Nc2ccccc2F)cc1,8.2%,1.9%,-7.2%,-16.1%,7.7%
CCn1nc(C)cc1C(=O)N1CCCC(C(=O)c2ccc(OC)cc2C)C1 (stereo not given),5.5%,9.2µM*,-1.8%,23.1µM*,2.3%
Cc1cc(NC(=O)CSc2nccn2C)n(-c2ccccc2)n1,-8.4%,-7.6%,1.6%,-4.2%,x
CCOC(=O)c1ccc(NC(=O)c2ccc3c(c2)c(C)c(C)n3Cc2ccc(F)cc2)cc1,x,8.2µM*,x,9.2µM*,7.9%
COc1cccc(N2CCN(C(=O)CN(c3ccc(C)cc3)S(=O)(=O)c3c(C)n[nH]c3C)CC2)c1,-0.4%,u,-38.5%,-9.4%,3.7%
O=C1CCC[C@@H]2C[C@@]3(C[C@@H]4CCN1[C@H]24)Nc1ccccc1NC3=NC1CCCCC1,x,-24.7%,x,-25.6%,x
COc1ccc(N2CCN(C(=O)CSc3ccc(C)cc3)CC2)cc1,12.0%,u,2.6%,-3.5%,-7.6%
COc1ccccc1CNC(=O)Cc1csc(NC(=O)Nc2ccccc2OC)n1,x,23.1µM*,x,16.4µM*,-0.2%
O=C(Nc1ccccc1)c1ccc(CN2CCc3ccccc3C2)cc1,20.5%,-29.5%,36.6%,-17.1%,1.2%
CCC1CCCCN1CCCNC(=O)CN1C(=O)CSc2ccc(S(=O)(=O)N3CCC(C)CC3)cc21 (stereo not given),-0.5%,23.1µM*!,-2.7%,u,4.8%
O=C(/C=C/c1ccc(Cl)cc1Cl)c1nc2ccccc2[nH]1,1.4%,u,-44.8%,11.6µM*,0.0%
COc1ccc2c(c1)C(=O)N(Cc1ccccc1)C(=O)C2(C)C,1.7%,-29.9%,30.5%,-2.0%,x
COc1ccc(NC(=O)c2oc3ccccc3c2NC(=O)C2CCCO2)cc1OC (stereo not given),-21.3%,18.4µM*,12.7%,u,1.3%
O=C(O)c1cccc(COc2ccccc2Cl)c1,1.12µM*,-17.2%,23.5%,-27.0%,0.0%
SMILES,VP16 counter,TDP1 cell noCPT,RORg inh,TDP1 cell CPT,TDP1 block
Cc1ccc(C)c(NC(=O)N2CCN(c3nnc(C)c4c(C)n(-c5ccccc5)nc34)CC2)c1,x,-2.8%,x,-12.0%,7.1%
CSc1nc(Cl)c(Cc2ccc(OCC(C)C)cc2)c(N2CCOCC2)n1,-9.1%,u,155.6%,u,-9.5%
CC1=CC(C)(C)[N+](C)(C)c2ccc(C)cc21,-6.5%,18.4µM*,4.7%,u,2.4%
CC(O)c1nc2ccccc2n1CCCOc1ccccc1 (stereo not given),1.5%,16.4µM*,-11.7%,u,x
Cc1ccc(NC(=O)Nc2ccc3nc(N4CCN(C)CC4)cc(C)c3c2)cc1C,x,4.61µM*,x,11.6µM*,-3.2%
C/C(=N/NC(=O)c1ccco1)c1ccc(NC(=O)c2ccc(F)cc2)cc1,3.7%,u,-36.9%,-21.1%,6.3%
Cc1c(C(=O)O)oc2c3c(ccc12)OCCO3,2.0%,-24.6%,-35.7%,-12.8%,5.6%
C=C1CCC[C@]2(C)C[C@H]3OC(=O)C(CNC(C)(CO)CO)[C@H]3CC12 (stereo not given in full),-28.9%,20.6µM*,-25.5%,u,x
O=C1C=CC(c2c[nH]c3ccccc23)CC1 (stereo not given),x,16.4µM*,x,u,x
CC(=O)NCCNc1ncnc2ccc(-c3ccc4c(c3)OCO4)cc12,-3.0%,u,u,16.4µM*,x
Cc1cccc(C)c1OC(=O)CSc1nnc(-c2ccc3c(c2)OCO3)o1,x,-18.5%,x,-21.4%,8.6%
O=C(NC1CC1)c1ccc2c(Cl)c3c(nc2c1)CCCC3,u,u,u,u,0.0%
COc1ccc(S(=O)(=O)N(C)C[C@@H]2OCCCC[C@@H](C)Oc3ccc(NC(=O)NC(C)C)cc3C(=O)N([C@H](C)CO)C[C@@H]2C)cc1,x,-27.9%,x,u,x
CC(=O)Nc1ccc(Nc2cc(C)nc3c(-c4ccc(Cl)cc4)cnn23)cc1,u,23.1µM*,u,18.4µM*,0.0%
C=CC(=O)N1C/C(=C/c2ccc(Cl)cc2)C(=O)/C(=C\c2ccc(Cl)cc2)C1,x,0.411µM*,x,0.231µM*,x
COCCNc1ncnc2ccc(-c3c(C)noc3C)cc12,13.5%,u,-35.9%,11.6µM*,x
COc1ccccc1NC(=O)[C@@H]1CCCN1S(=O)(=O)c1ccc(Cl)cc1,x,u,x,u,-10.6%
Cc1cccc(C)c1NC(=O)CSc1nc2[nH]c(=O)cc(O)c2s1,x,-0.2%,x,-11.4%,0.4%
CCC(=O)Nc1nnc(SCC(=O)NCC2CCCO2)s1 (stereo not given),x,0.291µM*,x,-15.3%,x

# Screening results from PubChem BioAssay.
